Rv3671c protease: inhibitors of M. tuberculosis serine protease Rv3671c; 0.048% of 320,000 active; P9WHR9; inhibition, % at 5.96 µM; in the data active = inhibition above about 38%;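 also: extracellular domain of Rv3671c used as enzyme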
Target sequence (P9WHR9 whole entry, looked up, the tested form may be a part): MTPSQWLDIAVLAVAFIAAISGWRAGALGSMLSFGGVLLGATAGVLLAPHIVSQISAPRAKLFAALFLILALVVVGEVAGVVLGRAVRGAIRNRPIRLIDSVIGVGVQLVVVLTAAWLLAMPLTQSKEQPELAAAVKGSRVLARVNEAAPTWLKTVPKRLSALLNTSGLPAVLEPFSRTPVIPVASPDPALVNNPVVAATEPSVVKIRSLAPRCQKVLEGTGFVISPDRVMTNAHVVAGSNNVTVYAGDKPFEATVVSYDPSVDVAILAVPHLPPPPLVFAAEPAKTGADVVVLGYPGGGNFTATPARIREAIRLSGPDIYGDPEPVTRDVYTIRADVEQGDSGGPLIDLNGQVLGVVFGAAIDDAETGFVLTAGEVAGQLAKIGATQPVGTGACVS
FadD28 binding: M. tuberculosis FadD28 bisubstrate binding inhibition. inhibition, % at 12.5 µM. FadD28 bisubstrate probe binding, fluorescence polarization. 0.22% of 360,000 active; in the data active = inhibition above about 8.5%, passing the limit was not always enough
BioA inh: inhibitors of Mycobacterium tuberculosis BioA enzyme. inhibition, % at 9.99 µM. 0.096% of 360,000 active. AID 602481. purified M. tuberculosis BioA enzyme, plate reader; in the data active = inhibition above about 40%
RecA intein inh: Mtb RecA intein splicing inhibition | P9WHJ3 | cell-free RecA intein splicing, fluorescence | inhibition, % (test concentration not listed) | 0.75% of 290,000 active | AID 2221; in the data active = inhibition above about 30%
UGM FP inh: Mtb UDP-galactopyranose mutase inhibition; 0.06% of 320,000 active; purified UGM, fluorescence polarization probe displacement; P9WIQ1; inhibition, % at 10 µM; in the data active = inhibition above about 10%, passing the limit was not always enough
TcdB GH inh: blocks C. difficile toxin B glycohydrolase activity. TcdB glycohydrolase enzymatic assay, plate reader. inhibition, % at 9.99 µM. 0.24% of 350,000 active; in the data active = inhibition above about 10%
Of the large screens only hits and unclear results are named; the others gave an inactive call. Only some compounds are listed: those with a hit (about 0.9% of all), similar ones and a draw of the others.

Cc1ccc(S(=O)(=O)N(C)C[C@@H]2OCCCC[C@H](C)Oc3ccc(NC(=O)Nc4ccc(F)cc4)cc3C(=O)N([C@@H](C)CO)C[C@@H]2C)cc1	none (no result: Rv3671c protease, FadD28 binding, RecA intein inh, UGM FP inh)
O=C(O)c1ccccc1NS(=O)(=O)c1ccc(N/N=C/c2ccc(O)c(O)c2)c([N+](=O)[O-])c1	FadD28 binding 53 (no result: Rv3671c protease, RecA intein inh, UGM FP inh)
COCc1[nH]nc2c1C(c1ccc(F)cc1F)C(C#N)=C(N)O2 (stereo not given)	none (no result: TcdB GH inh)
CCCNC(=O)N1CC2(C1)CN(C(=O)c1cccnc1)[C@H](CO)c1[nH]c3cc(OC)ccc3c12	none (no result: Rv3671c protease, FadD28 binding, BioA inh, RecA intein inh, UGM FP inh)
O=C(C[C@H]1C[C@@H]2c3cc(NC(=O)NC4CCCCC4)ccc3O[C@@H]2[C@H](CO)O1)NC1CCCCC1	none (no result: Rv3671c protease, FadD28 binding, BioA inh, RecA intein inh, UGM FP inh)
CC(C)Cn1c([N+](=O)[O-])nc2c1c(=O)[nH]c(=O)n2C	none
CCN1CCN(c2oc(-c3ccccc3C)nc2S(=O)(=O)c2ccccc2)CC1	TcdB GH inh 10.4 (no result: Rv3671c protease, BioA inh, RecA intein inh, UGM FP inh)
C[C@H]1CN([C@@H](C)CO)S(=O)(=O)c2ccc(C#Cc3ccncc3)cc2O[C@H]1CN(C)C(=O)C1CC1	none (no result: Rv3671c protease, FadD28 binding, RecA intein inh, UGM FP inh)
C[C@H](CO)N1C[C@H](C)[C@@H](CN(C)C(=O)CN(C)C)Oc2cc(C#CC(C)(C)O)ccc2S1(=O)=O	none (no result: Rv3671c protease, FadD28 binding, RecA intein inh, UGM FP inh)
CC(C)NC(=O)N(C)C[C@@H]1OCCCC[C@@H](C)Oc2ccc(NC(=O)Cc3ccccc3)cc2C(=O)N([C@@H](C)CO)C[C@H]1C	none (no result: Rv3671c protease, FadD28 binding, RecA intein inh, UGM FP inh)
CCC(=O)c1ccc(OC(=O)c2cccs2)cc1	RecA intein inh 32 (no result: BioA inh, TcdB GH inh)
Cc1ccc(-c2csc(NC(=O)/C=C/c3ccco3)c2C(=O)O)cc1	TcdB GH inh 14.6
COc1ccc(-c2cc(CNC(=O)CCl)on2)cc1	RecA intein inh 37 (no result: TcdB GH inh)
O=C(O)/C=C\C(=O)Nc1ccc(Oc2ccc(Br)cc2)cc1	RecA intein inh 32 (no result: BioA inh)
O=C1C2C3C=CC(C3)C2C(=O)N1CCN1CCN(S(=O)(=O)c2ccc3ccccc3c2)CC1 (stereo not given)	UGM FP inh 10
C[C@@H]1CCCCO[C@@H](CN(C)S(=O)(=O)c2cccs2)[C@H](C)CN([C@@H](C)CO)C(=O)c2cc(NC(=O)Nc3cccc4ccccc34)ccc2O1	none (no result: Rv3671c protease, FadD28 binding, RecA intein inh, UGM FP inh, TcdB GH inh)
C[C@@H]1CN([C@@H](C)CO)C(=O)c2cc(NC(=O)CCCN(C)C)ccc2O[C@@H]1CN(C)C(=O)NC1CCCCC1	none (no result: Rv3671c protease, FadD28 binding, RecA intein inh, UGM FP inh)
CCOC(=O)c1nnn(-c2nonc2N)c1-c1ccccc1Cl	TcdB GH inh 16 (no result: BioA inh)
CC1C=CCC2C(=O)N(c3ccccc3OC(=O)c3ccco3)C(=O)C12 (stereo not given)	none
COc1ccc(/C=C2/SC(=S)N(CCCC(=O)Nc3ccc(O)cc3)C2=O)cc1	none
O=C(NC1CCCC1)c1sc(=S)n2c1[nH]c(=O)c1ccccc12	FadD28 binding 29 (no result: TcdB GH inh)
CCCC#Cc1ccc2c(c1)O[C@@H](CN(C)CC1CCCC1)[C@H](C)CN([C@H](C)CO)S2(=O)=O	none (no result: Rv3671c protease, FadD28 binding, BioA inh, RecA intein inh, UGM FP inh)
N#Cc1ccccc1	none (no result: RecA intein inh)
COc1ccc(-c2nc3ccc([N+](=O)[O-])cc3[nH]2)cc1	TcdB GH inh 14 (no result: BioA inh)
COc1ccc2c3c([nH]c2c1)[C@H](CO)N(Cc1nccs1)CC31CN(C(=O)C2CC2)C1	none (no result: Rv3671c protease, FadD28 binding, BioA inh, RecA intein inh, UGM FP inh)
COc1ccc(C(=O)NC(CC(=O)O)c2cc([N+](=O)[O-])ccc2Cl)c(SC)c1 (stereo not given)	TcdB GH inh 34 (no result: BioA inh)
COc1ccc(-c2cc(=O)c3ccc(O)cc3o2)cc1OC	none (no result: Rv3671c protease, RecA intein inh, UGM FP inh)
COc1ccc(Nc2ccccc2N)cc1	none (no result: BioA inh)
CSc1nc(-c2ccco2)nn1C(=O)c1cccs1	RecA intein inh 32 (no result: TcdB GH inh)
O=C(Nc1ccc(O)cc1)c1ccc2c(c1)C(=O)N(Cc1ccco1)C2=O	TcdB GH inh 16.4 (no result: BioA inh)
CCSc1nnc(NC(=O)C2CC2c2ccccc2)s1 (stereo not given)	TcdB GH inh 12.0 (no result: BioA inh)
CCOc1ccc(-c2[nH]nc3c2C(c2cccnc2)C(C#N)=C(N)O3)cc1 (stereo not given)	none (no result: RecA intein inh, TcdB GH inh)
CC1=C(C#N)c2nc(N)c(C#N)c(C)c2/C1=C\c1ccc(C)cc1	RecA intein inh 33 (no result: FadD28 binding, BioA inh, TcdB GH inh)
Nc1ccc(-c2c3ccc(=O)cc-3oc3cc(O)ccc23)c(C(=O)O)c1	UGM FP inh 45 (no result: RecA intein inh, TcdB GH inh)
CCC(=O)N1CC2(C1)CN(S(C)(=O)=O)[C@H](CO)c1[nH]c3cc(OC)ccc3c12	none (no result: Rv3671c protease, FadD28 binding, BioA inh, RecA intein inh, UGM FP inh)

High-throughput results as filed in PubChem BioAssay.
